Test [1] can be described thus: qHTS to identify inhibitors of the type 1 interferon - major histocompatibility complex class I in skeletal muscle: primary screen against the NCATS Mechanism Interrogation Plate v5.0 (MIPE) Libary (AID 1347411). Note: nearly all actives have a fitted effect of over 65% in size. Note: potency is the fitted concentration of half-maximal effect. A digest of the protocol:
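Seed engineered human myoblasts (HLA-B HiBit) in medium without dexamethasone containing 4 ng/ml IFN-beta; after 1 hr add compound titrations (top 46 uM final). Incubate 24 hrs at 37 C, lyse 10 min with HiBiT reagent, read luminescence.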
(In qHTS, concentration-response curves come from the screen itself.)

The target in test [2] is Calcium and integrin-binding protein 1 (Homo sapiens) (UniProt Q99828). Kind of test: Primary qHTS for Identification of Calcium Integrin Binding Protein 1 (CIB1) Competitor (AID 1508620). Note: top concentration of the series differs between compounds. In a few lines: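 Fluorescence polarization competition: GST-tagged CIB1 (1 uM final) preincubated with compound 15 min at room temperature, then FITC-labelled alphaIIb peptide (100 nM final) added. After 15 min at room temperature, polarization read at Ex 480/Em 540.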

A short description of test [3]: Primary qHTS for small molecule stabilizers of the endoplasmic reticulum resident proteome: Secreted ER Calcium Modulated Protein (SERCaMP) assay (AID 1508630). A digest of the protocol: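 The SH-SY5Y reporter protocol was run at 3 concentrations up to 38.3 uM (primary) or 11 concentrations (follow-up): 16 h compound, 100 nM thapsigargin for 4 h, then extracellular luciferase luminescence.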

Test [4] has as its target Cytochrome P450 2D6 (Homo sapiens) (UniProt P10635). Kind of test: Cytochrome P450 family 2 subfamily D member 6 (CYP2D6) small molecule antagonists: luciferase biochemical (cell-free) qHTS assay (AID 1645840; active = well fitted curve in the direction sought with a large enough effect in the repeat runs; an effect the other way counts as inactive or inconclusive; note: nearly all actives have a fitted effect of over 55% in size; note: potency is the fitted concentration of half-maximal effect). A digest of the protocol: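 P450-Glo CYP2D6 system: proluciferin substrate converted by enzyme to luciferin, read by luminescence proportional to activity. Enzyme-substrate mix with compound 10 min at room temperature, then NADPH regeneration 1 h before detection reagent.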

The target of test [5] is Cytochrome P450 2C9 (Homo sapiens) (UniProt P11712). Kind of test: Cytochrome P450 family 2 subfamily C member 9 (CYP2C9) small molecule antagonists: luciferase biochemical (cell-free) qHTS assay (AID 1645842; active = well fitted curve in the direction sought with a large enough effect in the repeat runs; an effect the other way counts as inactive or inconclusive; note: nearly all actives have a fitted effect of over 55% in size; note: potency is the fitted concentration of half-maximal effect). A digest of the protocol:
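P450-Glo CYP2C9 system: proluciferin substrate with enzyme in mix containing 0.4% BSA, 10 min at room temperature, then NADPH regeneration solution added and incubated 1 h at 37C. Detection reagent stopped reaction; luminescence read after 20 min as RLU.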

Test [6] can be described thus: Primary qHTS for inhibitors of nuclear receptor binding SET domain protein 2 (NSD2) in an isogenic RCH-ACV NSD2 p.E1099K mutant (9B) (AID 1645876). Note: nearly all actives have a fitted effect of over 70% in size. Note: potency is the fitted concentration of half-maximal effect.
In test [7] the target is Protein phosphatase 1D (Homo sapiens) (UniProt O15297). Kind of test: RapidFire Mass Spectrometry qHTS Assay for Modulators of WT P53-Induced Phosphatase 1 (WIP1) (AID 1347424). Note: series mostly up to about 63 µM. In a few lines: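 RapidFire MS readout of dephosphorylated VEPPL-S-QETFS product, with 1 uM isotope-labelled peptide standard. Reaction: 10 nM WIP1, 2 uM phosphopeptide substrate, 5 min, room temperature, after 1 h compound preincubation; stopped with 0.5% formic acid.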

Test [8] has the same target. Kind of test: Rhodamine-PBP qHTS Assay for Modulators of WT P53-Induced Phosphatase 1 (WIP1) (AID 1347425). In a few lines:
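WIP1 (5 nM final) was preincubated with compound for 1 hour at room temperature. It then dephosphorylated 10 uM VEPPL-pS-QETFS peptide in Tris-HCl pH 7.5 with 30 mM MgCl2. Released Pi was detected by 10 uM Rh-PBP fluorescence (ex 525/em 598 nm) read at 1-min intervals for 11 min, as delta f1 - f0.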

Test [9] is described as follows: Primary qHTS for inhibitors of La Crosse Virus (LACV) - induced cell death in SH-SY5Y cells (AID 1508616).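 Note: top concentration of the series differs between compounds; higher means more rescue of cells from virus-induced death.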 In a few lines: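 SH-SY5Y, 6000 cells/well; cpd via pin tool in DMSO; LACV 0.01 MOI; 6 d 37C 5% CO2; ATPLite, 5 min RT; luminescence normalized to ±virus DMSO controls.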
Test [10] can be described thus: A High-Content qHTS Against Drug Library for the Identification of Small Molecules that Inhibit DYT1 Early Onset Primary Dystonia-Associated Cell Pathology (AID 1645839; calls by dose curve; note: series mostly up to about 46 µM). In a few lines: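 Cells were seeded and left for 24 h, then dosed with compound alongside tetracycline induction of mutant EGFP-TorsinA. They were incubated for 48 h, fixed in 4% paraformaldehyde, permeabilized and imaged for mislocalization (%pathology) and cell count.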

Test [11] addresses Cytochrome P450 3A4 (Homo sapiens) (UniProt P08684). Kind of test: Cytochrome P450 family 3 subfamily A member 4 (CYP3A4) small molecule antagonists: luciferase qHTS assay (AID 1645841; active = well fitted curve in the direction sought with a large enough effect in the repeat runs; an effect the other way counts as inactive or inconclusive; note: nearly all actives have a fitted effect of over 45% in size). A digest of the protocol: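 P450-Glo CYP3A4 enzyme with proluciferin substrate preincubated 10 min with compound at room temperature, then NADPH regeneration 1 h. Luciferin detection reagent added for 20 min; luminescence recorded. Ketoconazole positive control.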

The target in test [12] is N-terminal Xaa-Pro-Lys N-methyltransferase 1 (Homo sapiens) (UniProt Q9BV86). Kind of test: Confirmatory qHTS for Inhibitors of N-terminal methyltransferase 1 (NTMT1): MTaseGlo Assay (AID 1645874).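 Note: luminescence from SAH made as NTMT1 methylates SPKRIA peptide using SAM; series mostly up to about 100 µM; nearly all actives have a fitted effect of over 65% in size.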 A digest of the protocol:
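Inhibition was derived from luminescence after SAH-to-ATP conversion, scaled between no-enzyme and DMSO wells, then fitted by 4-parameter Hill. Conditions: 125 nM NTMT1, 100 uM SAM, 1 uM SPKRIA, 30 min RT.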

This note sets out measurements from PubChem BioAssay (NCATS).

Where “and” joins values, the source holds several entries; their conditions need not be identical. Equal values may be shown once. Inconclusive results are not listed. Calls of active or inactive are those of the source. Unless noted, calls come from the whole dose curve; as a rule, active = well fitted curve in the direction sought with a large enough effect; inconclusive = small, poorly fitted or top-dose-only effect, or another doubt; inactive = no such curve, though single readings can be large; an effect the other way counts as inactive or inconclusive.

Sequence of Protein phosphatase 1D (Homo sapiens) (O15297 whole entry, looked up): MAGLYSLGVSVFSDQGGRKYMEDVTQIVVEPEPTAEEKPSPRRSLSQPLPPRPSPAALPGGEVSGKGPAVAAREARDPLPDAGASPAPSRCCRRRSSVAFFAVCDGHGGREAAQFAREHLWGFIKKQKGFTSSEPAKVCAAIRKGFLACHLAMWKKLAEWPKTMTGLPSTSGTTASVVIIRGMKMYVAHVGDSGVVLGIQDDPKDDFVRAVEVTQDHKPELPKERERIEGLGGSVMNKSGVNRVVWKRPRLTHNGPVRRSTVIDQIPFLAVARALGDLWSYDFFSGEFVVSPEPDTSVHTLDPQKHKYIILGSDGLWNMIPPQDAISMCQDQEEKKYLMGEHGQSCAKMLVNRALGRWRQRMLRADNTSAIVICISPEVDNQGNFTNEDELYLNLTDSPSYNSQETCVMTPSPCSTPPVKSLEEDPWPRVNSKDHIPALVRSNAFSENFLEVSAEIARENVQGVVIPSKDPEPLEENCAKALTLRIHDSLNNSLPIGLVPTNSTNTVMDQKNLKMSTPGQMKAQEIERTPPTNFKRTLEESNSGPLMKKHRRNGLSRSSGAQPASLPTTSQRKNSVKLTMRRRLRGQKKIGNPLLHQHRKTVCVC
Sequence of Cytochrome P450 2C9 (Homo sapiens) (P11712 whole entry, looked up): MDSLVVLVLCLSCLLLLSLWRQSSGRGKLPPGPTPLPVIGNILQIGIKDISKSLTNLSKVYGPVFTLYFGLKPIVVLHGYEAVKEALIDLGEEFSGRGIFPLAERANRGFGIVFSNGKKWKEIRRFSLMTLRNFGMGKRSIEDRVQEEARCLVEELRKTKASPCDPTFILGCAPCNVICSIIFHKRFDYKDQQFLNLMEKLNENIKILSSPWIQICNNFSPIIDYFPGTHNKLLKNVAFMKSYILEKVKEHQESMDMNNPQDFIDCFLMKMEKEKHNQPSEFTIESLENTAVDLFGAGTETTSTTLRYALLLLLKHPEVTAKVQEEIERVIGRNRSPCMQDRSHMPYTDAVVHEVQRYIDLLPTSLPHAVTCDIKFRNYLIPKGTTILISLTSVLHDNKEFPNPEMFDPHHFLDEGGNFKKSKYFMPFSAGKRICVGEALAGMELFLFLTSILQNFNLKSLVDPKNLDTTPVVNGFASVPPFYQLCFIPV
Sequence of Calcium and integrin-binding protein 1 (Homo sapiens) (Q99828 whole entry, looked up): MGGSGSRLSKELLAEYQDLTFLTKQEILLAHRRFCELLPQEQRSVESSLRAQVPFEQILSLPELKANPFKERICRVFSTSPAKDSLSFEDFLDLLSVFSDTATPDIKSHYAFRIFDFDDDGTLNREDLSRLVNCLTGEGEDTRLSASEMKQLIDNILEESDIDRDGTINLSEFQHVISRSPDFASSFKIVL
Sequence of Cytochrome P450 2D6 (Homo sapiens) (P10635 whole entry, looked up): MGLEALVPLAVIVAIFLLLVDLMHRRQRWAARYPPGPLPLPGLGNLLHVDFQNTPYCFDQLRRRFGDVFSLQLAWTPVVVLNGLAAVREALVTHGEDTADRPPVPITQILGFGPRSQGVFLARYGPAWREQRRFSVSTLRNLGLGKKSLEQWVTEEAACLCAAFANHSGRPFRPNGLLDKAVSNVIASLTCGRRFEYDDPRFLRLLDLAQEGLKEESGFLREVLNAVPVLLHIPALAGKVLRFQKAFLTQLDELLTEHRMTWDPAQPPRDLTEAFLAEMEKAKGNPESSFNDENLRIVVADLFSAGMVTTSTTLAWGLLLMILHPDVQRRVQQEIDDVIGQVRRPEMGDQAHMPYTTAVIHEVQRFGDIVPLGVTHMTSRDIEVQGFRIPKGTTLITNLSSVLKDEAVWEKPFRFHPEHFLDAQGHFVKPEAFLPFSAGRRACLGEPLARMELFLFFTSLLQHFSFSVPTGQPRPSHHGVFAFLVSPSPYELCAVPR
Sequence of Cytochrome P450 3A4 (Homo sapiens) (P08684 whole entry, looked up): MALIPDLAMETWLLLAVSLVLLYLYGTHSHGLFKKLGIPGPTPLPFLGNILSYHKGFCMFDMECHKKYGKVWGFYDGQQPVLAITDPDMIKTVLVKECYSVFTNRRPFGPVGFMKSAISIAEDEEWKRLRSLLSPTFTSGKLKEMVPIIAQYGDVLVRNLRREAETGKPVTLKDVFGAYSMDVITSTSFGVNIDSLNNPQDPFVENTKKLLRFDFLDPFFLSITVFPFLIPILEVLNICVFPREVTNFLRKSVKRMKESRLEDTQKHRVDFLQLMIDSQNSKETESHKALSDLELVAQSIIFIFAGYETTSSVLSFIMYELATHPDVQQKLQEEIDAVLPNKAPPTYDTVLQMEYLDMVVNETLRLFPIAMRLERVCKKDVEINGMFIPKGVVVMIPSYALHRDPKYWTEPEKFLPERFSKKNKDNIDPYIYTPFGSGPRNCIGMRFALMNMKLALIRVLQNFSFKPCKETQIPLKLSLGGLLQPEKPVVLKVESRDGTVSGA
Sequence of N-terminal Xaa-Pro-Lys N-methyltransferase 1 (Homo sapiens) (Q9BV86 whole entry, looked up): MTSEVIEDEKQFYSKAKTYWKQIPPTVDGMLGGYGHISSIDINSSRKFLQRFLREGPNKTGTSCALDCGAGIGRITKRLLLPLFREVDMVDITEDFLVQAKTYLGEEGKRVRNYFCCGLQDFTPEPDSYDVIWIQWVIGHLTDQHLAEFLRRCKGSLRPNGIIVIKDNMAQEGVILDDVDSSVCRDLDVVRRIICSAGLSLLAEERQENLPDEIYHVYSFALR

Regarding `O=c1[nH]nc(OCCCc2ccc(Cl)cc2)c(NCc2cccnc2)c1Br`, the Potency result in test [1], in test [2] and in test [3] was “inactive” each time. The Potency in test [4] was 10.7 µM (active); in test [5] it was 1.51 µM (active); in test [6] it was 8.17 µM (active).
On to `COc1cc(F)c(C(C)C)cc1-c1ccc(C(F)(F)F)cc1CN1C(=O)O[C@H](c2cc(C(F)(F)F)cc(C(F)(F)F)c2)[C@@H]1C`, for which the Potency entry in test [1] and in [2] was “inactive” each time.
Turning to `COc1ccnc(CS(=O)c2nc3ccc(OC(F)F)cc3[nH]2)c1OC` (stereo not given), the Potency result in test [1], in test [7], in [2] and in test [3] was “inactive” throughout. Moreover, the result in test [8], in [9] and in [10] was inactive. Besides, the Potency in test [4] is 5.49 µM (active) and 16.9 µM (active); in [5], 27.5 µM (active) and 21.3 µM (active); in test [6] it was 15 µM (active) and 18.6 µM (active).
`CC(C)(OCc1nn(Cc2ccccc2)c2ccccc12)C(=O)O`: the Potency result in [1], in test [2], in test [3], in test [4], in test [5] and in test [6] was “inactive” in each case. Besides, in test [11], the outcome was inactive.
Consider `COc1cc2nccc(Oc3ccc(NC(=O)Nc4ccc(F)cc4F)c(F)c3)c2cc1OC`, for which the Potency in [1] was 10.4 µM (active). Moreover, the Potency entry in test [2] and in [3] was “inactive” throughout.
Take `CN1C(=O)C[C@H](C(=O)N[C@@H](Cc2cnc[nH]2)C(=O)N2CCC[C@@H]2C(N)=O)NC1=O`: the Potency result in test [1], in test [2] and in test [3] was “inactive” throughout.
On to `CC1(COc2ccc3c(c2)ncn3-c2ccc3cccc(N4CCC(N)CC4)c3n2)COC1`, for which the Potency in test [1] is 5.23 µM (active); in test [4] it was 15.1 µM (active); in [6], 1.83 µM (active) and 1.32 µM (active). Also, the Potency entry in [2] and in test [3] was “inactive” throughout.
Consider `Cn1cc(-c2ccc3nnc(Sc4ccc5ncccc5c4)n3n2)cn1`, for which the Potency entry in test [1], in test [2] and in test [3] was “inactive” in each case.
`O=C(O)c1ccc(O)c2ncc(N3CCOCC3)cc12`: the Potency result in test [1], in test [2] and in test [3] was “inactive” throughout.
On to `Cc1cc(-c2ncc(CC(=O)Nc3ccc(-c4cnccn4)cn3)cc2C)ccn1`, for which the Potency entry in [1], in [2], in [3], in test [4], in test [5] and in test [12] was “inactive” throughout.
On to `COc1ccc(-c2ccc3ncc4c(c3c2)n(-c2ccc(N3CCNCC3)c(C(F)(F)F)c2)c(=O)n4C)cn1`, for which the Potency in test [1] is 0.147 µM (active); in test [6], 5.2 nM (active) and 14.6 nM (active) and 13.2 nM (active). Further, the Potency result in [2], in [3] and in test [4] was “inactive” each time.
As for `CN(C)CCOc1cc(-c2cn[nH]c2)ccc1NC(=O)C1COc2ccccc2O1` (stereo not given), the Potency result in test [1], in test [2] and in test [3] was “inactive” in each case. For the same compound, the Potency in test [4] is 2.68 µM (active); in test [5] it was 0.674 µM (active).
As to `COc1nccc(-c2c(-c3ccc(F)cc3)ncn2C2CCNCC2)n1`, the Potency entry in test [1] and in test [2] was “inactive” each time.
Take `Cc1cc(C(C)Nc2ccccc2)c2nc(N3CCOCC3)cc(=O)n2c1` (stereo not given): the Potency entry in test [1], in test [2], in test [3] and in [4] was “inactive” throughout. Also, the Potency in test [5] is 1.07 µM (active); in [6], 2.3 µM (active) and 2.63 µM (active).
For `Cn1c(=O)c(-c2c(Cl)cccc2Cl)cc2cnc(Nc3cccc(C(=O)O)c3)nc21`, the Potency result in test [1], in [2], in test [3], in [4], in [5] and in test [6] was “inactive” each time.
For the compound `Cc1cccc(Nc2nc(N[C@@H]3CCCC[C@H]3N)ncc2C(N)=O)c1`, the figures for the Potency in test [1], in test [4] and in test [6] were 13.1 µM (active), 15.1 µM (active) and 1.48 µM (active), respectively. Also, the Potency result in test [2] and in test [3] was “inactive” each time.
Take `C[C@H](c1ccc(F)cc1CCCC(=O)O)N(c1cc(F)ccc1F)S(=O)(=O)c1ccc(Cl)cc1`: the Potency entry in test [1], in test [2] and in test [3] was “inactive” each time. Further, the Potency was 16.9 µM (active) in [4] and 8.49 µM (active) in [5].
As to `CN1CCC(COc2cnc(-c3cccc(Cn4nc(-c5cccc(C#N)c5)ccc4=O)c3)nc2)CC1`, the Potency result in test [1], in test [2], in [3] and in test [4] was “inactive” in each case. Besides, the Potency in [5] is 16.9 µM (active); in test [6] it was 11.8 µM (active) and 16.3 µM (active).
For the compound `C[C@@]1(c2cc(-c3cncnc3)c(F)cc2F)CCSC(N)=N1`, the Potency result in test [1], in [2], in [3] and in test [6] was “inactive” throughout. Also, the Potency in test [4] was 6.74 µM (active); in [5], 16.9 µM (active).
In the case of `CCCC1OC2C[C@@H]3[C@H]4CCC5=CC(=O)C=C[C@]5(C)[C@H]4C(O)C[C@]3(C)[C@]2(C(=O)CO)O1` (stereo not given in full), the Potency entry in test [1], in [2] and in test [3] was “inactive” throughout.
On to `COc1nccc(-c2c(-c3ccc(F)cc3)ncn2C2CCC(O)CC2)n1` (stereo not given), for which the Potency result in test [1], in test [2], in [3], in test [4] and in test [5] was “inactive” throughout.
With `C[C@@H]1C[C@H]2[C@@H]3CCC4=CC(=O)C=C[C@]4(C)[C@@]3(F)[C@@H](O)C[C@]2(C)[C@@]1(O)C(=O)CO`, the Potency result in [1], in [7], in test [2] and in [3] was “inactive” each time. Further, the call in test [8], in test [9] and in test [10] was inactive.
Consider `CCCCC(F)(F)[C@@]1(O)CC[C@H]2[C@H](CC(=O)[C@@H]2CCCCCCC(=O)O)O1`, for which the Potency result in [1] was “inactive”.
